# PMC7862700, “An all-to-all approach to the identification of sequence-specific readers for epigenetic DNA modifications on cytosine”
# Assays:
# Assay in all cases: DAPPL (digital affinity profiling via proximity ligation, sequencing); 10 mM Tris-HCl pH 7.5, 50 mM NaCl, 1 mM DTT, 4% glycerol, room temperature, 30 min; GST-TFs on glutathione beads, 16-mer random dsDNA library, 0.1% formaldehyde crosslink after washing; high values mean tight binding
# FLI1 = biological target: T1, FLI1 (Homo sapiens, UniProt Q01543 1-452); conditions: protein: recombinant; tags: N-terminal GST; dsDNA, one strand shown
# T1 sequence: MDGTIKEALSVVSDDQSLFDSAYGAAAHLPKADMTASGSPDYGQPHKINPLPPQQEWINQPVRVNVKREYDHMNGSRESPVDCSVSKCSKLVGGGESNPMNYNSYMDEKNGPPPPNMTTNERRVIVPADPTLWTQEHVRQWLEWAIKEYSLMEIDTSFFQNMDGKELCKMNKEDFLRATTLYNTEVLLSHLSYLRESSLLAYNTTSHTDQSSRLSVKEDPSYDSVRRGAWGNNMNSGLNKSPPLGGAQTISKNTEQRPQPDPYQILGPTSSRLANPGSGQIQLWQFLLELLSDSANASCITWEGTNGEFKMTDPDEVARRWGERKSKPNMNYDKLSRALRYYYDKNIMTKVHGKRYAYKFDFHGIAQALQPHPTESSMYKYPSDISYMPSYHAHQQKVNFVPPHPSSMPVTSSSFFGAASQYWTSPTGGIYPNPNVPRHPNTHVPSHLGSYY
# How it was run: (§1)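 Binding signal is defined as a hexamer's read frequency for one factor over its frequency for the tag-only sample. To obtain reads, GST-fused human transcription factors were expressed in yeast, captured on glutathione beads, barcoded with DNA and pooled with that sample. Pools met 200 nmole of a 16-mer random double-stranded DNA library in Tris/NaCl/DTT/glycerol buffer for 30 min at room temperature before washing, 0.1% formaldehyde crosslinking, proximity ligation (BsaI/T4 ligase, 1 h, 37 °C), PCR and Illumina NextSeq500 sequencing.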
# ELK1 = biological target: T2, ELK1 (Homo sapiens, UniProt P19419 1-428); conditions: protein: recombinant; tags: N-terminal GST; dsDNA, one strand shown
# T2 sequence: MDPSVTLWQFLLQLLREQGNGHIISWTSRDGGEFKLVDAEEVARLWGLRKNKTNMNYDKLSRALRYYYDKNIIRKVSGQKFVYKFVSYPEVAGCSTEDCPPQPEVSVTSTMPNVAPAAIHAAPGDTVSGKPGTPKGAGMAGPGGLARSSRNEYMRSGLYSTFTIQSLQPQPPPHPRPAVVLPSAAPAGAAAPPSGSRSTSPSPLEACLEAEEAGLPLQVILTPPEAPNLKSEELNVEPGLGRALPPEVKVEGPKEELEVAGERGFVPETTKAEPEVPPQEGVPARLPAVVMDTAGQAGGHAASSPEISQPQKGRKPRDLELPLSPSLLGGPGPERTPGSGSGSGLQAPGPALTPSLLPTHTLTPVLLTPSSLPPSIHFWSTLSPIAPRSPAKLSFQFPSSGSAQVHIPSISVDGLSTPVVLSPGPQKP
# How it was run: as §1
# GABPA = biological target: T3, GABPA (Homo sapiens, UniProt Q06546 1-454); conditions: protein: recombinant; tags: N-terminal GST; dsDNA, one strand shown
# T3 sequence: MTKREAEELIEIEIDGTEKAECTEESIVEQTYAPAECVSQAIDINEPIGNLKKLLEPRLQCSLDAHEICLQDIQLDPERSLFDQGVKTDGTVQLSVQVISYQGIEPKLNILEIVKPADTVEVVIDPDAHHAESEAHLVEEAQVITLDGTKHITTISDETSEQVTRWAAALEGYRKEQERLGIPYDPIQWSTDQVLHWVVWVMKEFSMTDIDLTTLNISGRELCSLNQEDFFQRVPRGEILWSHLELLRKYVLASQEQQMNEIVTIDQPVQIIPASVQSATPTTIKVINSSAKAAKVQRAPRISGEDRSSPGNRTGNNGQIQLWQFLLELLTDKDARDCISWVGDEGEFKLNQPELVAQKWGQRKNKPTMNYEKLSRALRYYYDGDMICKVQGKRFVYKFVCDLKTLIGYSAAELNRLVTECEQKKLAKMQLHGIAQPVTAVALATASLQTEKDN
# How it was run: as §1
# ERG = biological target: T4, ERG (Homo sapiens, UniProt P11308 1-479); conditions: protein: recombinant; tags: N-terminal GST; dsDNA, one strand shown
# T4 sequence: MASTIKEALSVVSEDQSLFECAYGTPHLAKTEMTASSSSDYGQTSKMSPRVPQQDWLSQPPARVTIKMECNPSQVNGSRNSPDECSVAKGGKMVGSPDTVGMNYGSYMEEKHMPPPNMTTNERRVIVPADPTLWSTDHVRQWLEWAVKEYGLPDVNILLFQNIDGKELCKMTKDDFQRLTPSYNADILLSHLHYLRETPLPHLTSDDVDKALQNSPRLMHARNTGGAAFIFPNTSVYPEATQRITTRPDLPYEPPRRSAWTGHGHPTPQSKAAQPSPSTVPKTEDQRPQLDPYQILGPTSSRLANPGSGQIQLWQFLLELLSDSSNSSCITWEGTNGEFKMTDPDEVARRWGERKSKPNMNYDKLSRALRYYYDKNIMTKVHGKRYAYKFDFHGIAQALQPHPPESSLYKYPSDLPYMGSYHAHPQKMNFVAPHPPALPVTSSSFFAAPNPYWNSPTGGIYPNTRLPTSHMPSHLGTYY
# How it was run: as §1
# ELF1 = ELF1 (Homo sapiens, UniProt P32519 1-619); conditions: protein: recombinant; tags: N-terminal GST; dsDNA, one strand shown
# Chain of ELF1 (P32519 whole entry): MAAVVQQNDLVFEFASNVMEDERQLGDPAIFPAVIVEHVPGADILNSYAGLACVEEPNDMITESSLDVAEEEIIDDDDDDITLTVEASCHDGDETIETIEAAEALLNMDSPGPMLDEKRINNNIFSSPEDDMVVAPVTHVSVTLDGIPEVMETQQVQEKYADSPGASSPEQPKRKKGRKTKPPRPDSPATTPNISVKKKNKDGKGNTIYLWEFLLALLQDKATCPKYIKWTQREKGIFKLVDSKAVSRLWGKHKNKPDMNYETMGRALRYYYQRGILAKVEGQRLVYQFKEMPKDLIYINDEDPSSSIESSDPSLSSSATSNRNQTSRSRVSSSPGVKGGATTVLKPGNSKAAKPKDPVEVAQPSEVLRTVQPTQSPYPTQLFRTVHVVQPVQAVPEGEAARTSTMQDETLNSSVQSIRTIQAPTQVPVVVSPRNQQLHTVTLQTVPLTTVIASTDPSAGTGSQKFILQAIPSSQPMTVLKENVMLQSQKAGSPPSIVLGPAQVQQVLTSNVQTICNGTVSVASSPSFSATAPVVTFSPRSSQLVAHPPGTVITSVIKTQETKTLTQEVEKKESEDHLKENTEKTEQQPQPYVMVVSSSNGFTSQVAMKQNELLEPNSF
# How it was run: as §1
# EHF = biological target: T5, EHF (Homo sapiens, UniProt Q9NZC4 1-300); conditions: protein: recombinant; tags: N-terminal GST; dsDNA, one strand shown
# T5 sequence: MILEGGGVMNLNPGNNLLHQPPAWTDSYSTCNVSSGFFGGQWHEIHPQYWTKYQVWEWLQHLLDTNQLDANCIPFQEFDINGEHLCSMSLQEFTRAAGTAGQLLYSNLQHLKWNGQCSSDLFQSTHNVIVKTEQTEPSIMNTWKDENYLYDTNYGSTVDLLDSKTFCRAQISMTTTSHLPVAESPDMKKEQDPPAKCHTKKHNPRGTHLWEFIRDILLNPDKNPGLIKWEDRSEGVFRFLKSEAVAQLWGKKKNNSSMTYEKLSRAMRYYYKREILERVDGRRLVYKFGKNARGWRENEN
# How it was run: as §1
# SPI1 = SPI1 (Homo sapiens, UniProt P17947 1-270); conditions: protein: recombinant; tags: N-terminal GST; dsDNA, one strand shown
# How it was run: as §1
# SPIB = SPIB (Homo sapiens, UniProt Q01892 1-262); conditions: protein: recombinant; tags: N-terminal GST; dsDNA, one strand shown
# Chain of SPIB (Q01892 whole entry): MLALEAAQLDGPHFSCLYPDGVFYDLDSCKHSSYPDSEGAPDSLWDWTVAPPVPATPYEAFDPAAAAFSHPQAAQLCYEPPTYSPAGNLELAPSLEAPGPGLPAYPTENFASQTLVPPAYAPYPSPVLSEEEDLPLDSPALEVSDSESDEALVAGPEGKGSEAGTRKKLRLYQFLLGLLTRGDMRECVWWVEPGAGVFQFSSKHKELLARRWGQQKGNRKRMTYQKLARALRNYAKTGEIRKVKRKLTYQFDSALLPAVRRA
# How it was run: as §1
# ELK3 = biological target: T6, ELK3 (Homo sapiens, UniProt P41970 1-407); conditions: protein: recombinant; tags: N-terminal GST; dsDNA, one strand shown
# T6 sequence: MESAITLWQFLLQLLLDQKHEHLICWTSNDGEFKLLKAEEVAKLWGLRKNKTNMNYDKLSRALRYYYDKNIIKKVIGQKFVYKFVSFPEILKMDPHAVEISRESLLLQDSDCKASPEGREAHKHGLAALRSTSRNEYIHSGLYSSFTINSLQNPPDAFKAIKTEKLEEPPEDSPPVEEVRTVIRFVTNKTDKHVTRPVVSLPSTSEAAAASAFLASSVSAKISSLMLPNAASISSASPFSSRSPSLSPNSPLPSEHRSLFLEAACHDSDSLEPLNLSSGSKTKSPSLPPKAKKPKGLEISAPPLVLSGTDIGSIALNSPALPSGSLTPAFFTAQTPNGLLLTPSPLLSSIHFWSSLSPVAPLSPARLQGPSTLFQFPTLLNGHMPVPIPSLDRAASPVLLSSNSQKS
# How it was run: as §1
# FEV = biological target: T7, FEV (Homo sapiens, UniProt Q99581 1-238); conditions: protein: recombinant; tags: N-terminal GST; dsDNA, one strand shown
# T7 sequence: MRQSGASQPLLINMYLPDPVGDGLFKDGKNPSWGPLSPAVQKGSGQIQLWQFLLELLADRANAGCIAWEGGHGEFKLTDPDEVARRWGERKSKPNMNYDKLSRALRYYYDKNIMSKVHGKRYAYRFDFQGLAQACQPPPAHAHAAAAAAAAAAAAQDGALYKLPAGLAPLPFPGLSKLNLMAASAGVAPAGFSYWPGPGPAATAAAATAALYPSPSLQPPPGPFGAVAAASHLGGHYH
# How it was run: as §1
# ETV5 = ETV5 (Homo sapiens, UniProt P41161 1-510); conditions: protein: recombinant; tags: N-terminal GST; dsDNA, one strand shown
# Chain of ETV5 (P41161 whole entry): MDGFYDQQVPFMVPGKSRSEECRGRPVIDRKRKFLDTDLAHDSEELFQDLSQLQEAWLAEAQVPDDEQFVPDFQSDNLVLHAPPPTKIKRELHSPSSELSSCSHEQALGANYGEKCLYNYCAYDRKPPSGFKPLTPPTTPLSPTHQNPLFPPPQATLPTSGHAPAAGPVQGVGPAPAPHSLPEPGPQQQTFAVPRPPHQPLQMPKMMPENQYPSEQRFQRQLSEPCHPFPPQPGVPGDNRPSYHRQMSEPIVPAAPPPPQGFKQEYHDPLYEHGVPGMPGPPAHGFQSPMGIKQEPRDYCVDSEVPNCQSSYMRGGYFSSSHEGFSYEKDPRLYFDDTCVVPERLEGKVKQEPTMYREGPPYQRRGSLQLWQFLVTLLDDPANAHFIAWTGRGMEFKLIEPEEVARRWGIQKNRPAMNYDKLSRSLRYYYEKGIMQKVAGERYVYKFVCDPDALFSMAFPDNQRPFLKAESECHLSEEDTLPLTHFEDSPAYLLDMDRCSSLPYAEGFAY
# How it was run: as §1
# HSF1 = HSF1 (Homo sapiens, UniProt Q00613 1-529); conditions: protein: recombinant; tags: N-terminal GST; chain copies: 3; dsDNA, one strand shown
# Chain of HSF1 (Q00613 whole entry): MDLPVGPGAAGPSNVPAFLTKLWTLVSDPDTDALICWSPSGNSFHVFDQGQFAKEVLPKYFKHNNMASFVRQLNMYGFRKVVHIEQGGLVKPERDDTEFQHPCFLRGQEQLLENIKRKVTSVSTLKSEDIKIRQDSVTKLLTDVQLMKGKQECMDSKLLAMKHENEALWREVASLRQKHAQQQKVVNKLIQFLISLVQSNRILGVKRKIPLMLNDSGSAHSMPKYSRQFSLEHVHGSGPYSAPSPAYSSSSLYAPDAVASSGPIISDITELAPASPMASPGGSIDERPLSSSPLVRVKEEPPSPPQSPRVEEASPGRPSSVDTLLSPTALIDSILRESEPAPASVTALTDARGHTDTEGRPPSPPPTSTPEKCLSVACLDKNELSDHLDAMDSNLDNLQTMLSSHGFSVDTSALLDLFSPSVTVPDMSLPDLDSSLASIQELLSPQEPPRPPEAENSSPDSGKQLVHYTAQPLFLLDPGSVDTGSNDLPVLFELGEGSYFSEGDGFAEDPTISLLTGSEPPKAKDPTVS
# How it was run: as §1
# SPIC = biological target: T8, SPIC (Homo sapiens, UniProt Q8N5J4 1-248); conditions: protein: recombinant; tags: N-terminal GST; dsDNA, one strand shown
# T8 sequence: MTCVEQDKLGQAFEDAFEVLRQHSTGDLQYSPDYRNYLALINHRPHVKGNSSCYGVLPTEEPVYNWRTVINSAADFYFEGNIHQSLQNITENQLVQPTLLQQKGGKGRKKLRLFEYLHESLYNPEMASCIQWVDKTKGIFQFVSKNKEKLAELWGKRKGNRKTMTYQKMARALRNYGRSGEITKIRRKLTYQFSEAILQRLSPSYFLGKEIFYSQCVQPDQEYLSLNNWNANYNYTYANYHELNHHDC
# How it was run: as §1
# ELF4 = ELF4 (Homo sapiens, UniProt Q99607 1-663); conditions: protein: recombinant; tags: N-terminal GST; dsDNA, one strand shown
# Chain of ELF4 (Q99607 whole entry): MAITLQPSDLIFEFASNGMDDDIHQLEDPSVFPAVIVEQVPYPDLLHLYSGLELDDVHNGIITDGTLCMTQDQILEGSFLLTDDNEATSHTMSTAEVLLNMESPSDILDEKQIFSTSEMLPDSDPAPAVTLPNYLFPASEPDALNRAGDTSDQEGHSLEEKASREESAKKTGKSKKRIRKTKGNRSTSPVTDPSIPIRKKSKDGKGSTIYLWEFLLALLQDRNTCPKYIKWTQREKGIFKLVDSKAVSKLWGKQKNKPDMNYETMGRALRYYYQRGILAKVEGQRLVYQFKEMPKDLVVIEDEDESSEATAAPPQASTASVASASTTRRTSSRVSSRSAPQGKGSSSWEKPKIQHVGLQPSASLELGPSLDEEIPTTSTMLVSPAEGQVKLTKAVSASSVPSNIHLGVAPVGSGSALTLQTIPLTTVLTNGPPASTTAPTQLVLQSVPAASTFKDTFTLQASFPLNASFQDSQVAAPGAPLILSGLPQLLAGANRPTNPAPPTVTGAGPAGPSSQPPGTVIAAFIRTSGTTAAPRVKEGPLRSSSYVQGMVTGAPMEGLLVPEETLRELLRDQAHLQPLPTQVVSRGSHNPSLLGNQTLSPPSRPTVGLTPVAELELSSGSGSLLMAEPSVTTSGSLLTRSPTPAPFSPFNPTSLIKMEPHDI
# How it was run: as §1
# ELK4 = biological target: T9, ELK4 (Homo sapiens, UniProt P28324-2 1-405); conditions: protein: recombinant; tags: N-terminal GST; dsDNA, one strand shown
# T9 sequence: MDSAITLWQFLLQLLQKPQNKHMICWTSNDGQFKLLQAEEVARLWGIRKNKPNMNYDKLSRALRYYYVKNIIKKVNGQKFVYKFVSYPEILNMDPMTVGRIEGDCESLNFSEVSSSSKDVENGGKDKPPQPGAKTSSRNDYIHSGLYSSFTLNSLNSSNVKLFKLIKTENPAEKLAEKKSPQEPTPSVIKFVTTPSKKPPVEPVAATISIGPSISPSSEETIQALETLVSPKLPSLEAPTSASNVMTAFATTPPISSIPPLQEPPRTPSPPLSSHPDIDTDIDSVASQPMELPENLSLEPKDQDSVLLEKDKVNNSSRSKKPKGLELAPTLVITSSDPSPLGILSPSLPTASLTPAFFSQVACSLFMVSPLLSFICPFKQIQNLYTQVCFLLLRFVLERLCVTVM
# How it was run: as §1
# ETV2 = biological target: T10, ETV2 (Homo sapiens, UniProt O00321 1-342); conditions: protein: recombinant; tags: N-terminal GST; dsDNA, one strand shown
# T10 sequence: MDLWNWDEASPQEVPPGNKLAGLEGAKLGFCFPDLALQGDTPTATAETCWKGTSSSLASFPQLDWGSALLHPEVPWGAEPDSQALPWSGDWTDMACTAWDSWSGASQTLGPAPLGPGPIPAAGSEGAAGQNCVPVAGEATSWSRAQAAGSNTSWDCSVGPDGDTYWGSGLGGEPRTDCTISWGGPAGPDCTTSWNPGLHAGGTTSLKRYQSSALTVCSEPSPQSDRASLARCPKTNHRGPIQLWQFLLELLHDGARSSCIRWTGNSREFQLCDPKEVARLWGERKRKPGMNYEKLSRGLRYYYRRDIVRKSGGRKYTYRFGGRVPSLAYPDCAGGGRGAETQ
# How it was run: as §1
# ELF3 = biological target: T11, ELF3 (Homo sapiens, UniProt P78545 1-371); conditions: protein: recombinant; tags: N-terminal GST; dsDNA, one strand shown
# T11 sequence: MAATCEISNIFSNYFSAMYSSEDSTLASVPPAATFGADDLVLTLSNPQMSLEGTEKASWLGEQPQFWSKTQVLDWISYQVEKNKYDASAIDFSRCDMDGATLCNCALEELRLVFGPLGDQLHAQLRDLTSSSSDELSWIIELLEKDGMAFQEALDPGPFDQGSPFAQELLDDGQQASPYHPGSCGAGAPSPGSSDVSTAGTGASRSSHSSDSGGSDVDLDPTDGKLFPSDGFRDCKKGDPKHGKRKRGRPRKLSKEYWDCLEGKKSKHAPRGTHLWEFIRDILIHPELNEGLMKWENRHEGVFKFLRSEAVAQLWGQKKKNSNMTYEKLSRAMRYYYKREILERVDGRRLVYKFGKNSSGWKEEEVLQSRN
# How it was run: as §1
# CRX = CRX (Homo sapiens, UniProt O43186 1-299); conditions: protein: recombinant; tags: N-terminal GST; dsDNA, one strand shown
# Chain of CRX (O43186 whole entry): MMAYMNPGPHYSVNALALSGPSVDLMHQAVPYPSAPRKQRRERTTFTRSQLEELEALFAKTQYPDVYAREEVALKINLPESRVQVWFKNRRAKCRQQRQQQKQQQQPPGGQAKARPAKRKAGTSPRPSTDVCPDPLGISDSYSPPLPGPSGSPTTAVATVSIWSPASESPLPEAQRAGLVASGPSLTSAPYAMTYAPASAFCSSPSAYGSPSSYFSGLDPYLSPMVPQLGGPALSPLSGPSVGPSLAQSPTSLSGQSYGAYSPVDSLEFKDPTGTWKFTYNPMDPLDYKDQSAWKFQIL
# How it was run: as §1
# ETV1 = ETV1 (Homo sapiens, UniProt P50549 1-477); conditions: protein: recombinant; tags: N-terminal GST; dsDNA, one strand shown
# Chain of ETV1 (P50549 whole entry): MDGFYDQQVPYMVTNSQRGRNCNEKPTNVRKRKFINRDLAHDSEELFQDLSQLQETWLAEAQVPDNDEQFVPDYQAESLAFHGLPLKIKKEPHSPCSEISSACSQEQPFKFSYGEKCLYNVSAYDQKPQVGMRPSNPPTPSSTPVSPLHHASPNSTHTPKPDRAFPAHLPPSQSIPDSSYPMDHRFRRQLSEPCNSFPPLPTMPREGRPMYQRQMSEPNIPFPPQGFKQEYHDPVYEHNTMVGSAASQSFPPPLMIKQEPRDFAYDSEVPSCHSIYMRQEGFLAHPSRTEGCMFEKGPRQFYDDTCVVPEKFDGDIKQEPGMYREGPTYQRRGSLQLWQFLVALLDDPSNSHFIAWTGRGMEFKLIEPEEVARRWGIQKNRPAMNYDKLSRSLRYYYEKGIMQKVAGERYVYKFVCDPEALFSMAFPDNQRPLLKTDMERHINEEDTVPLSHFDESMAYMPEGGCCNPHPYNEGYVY
# How it was run: as §1
sequence,measurement,setting,value
TCTCTT,binding signal,FLI1,"1.52 fold enrichment (6-mer frequency, TF over GST control)"
same,binding signal,ELK1,"1.34 fold enrichment (6-mer frequency, TF over GST control)"
same,binding signal,GABPA,"1.45 fold enrichment (6-mer frequency, TF over GST control)"
same,binding signal,ERG,"1.27 fold enrichment (6-mer frequency, TF over GST control)"
same,binding signal,ELF1,"1.47 fold enrichment (6-mer frequency, TF over GST control)"
same,binding signal,EHF,"1.41 fold enrichment (6-mer frequency, TF over GST control)"
same,binding signal,SPI1,"1.32 fold enrichment (6-mer frequency, TF over GST control)"
same,binding signal,SPIB,"1.38 fold enrichment (6-mer frequency, TF over GST control)"
same,binding signal,ELK3,"1.31 fold enrichment (6-mer frequency, TF over GST control)"
same,binding signal,FEV,"1.41 fold enrichment (6-mer frequency, TF over GST control)"
same,binding signal,ETV5,"1.39 fold enrichment (6-mer frequency, TF over GST control)"
same,binding signal,HSF1,"1.39 fold enrichment (6-mer frequency, TF over GST control)"
same,binding signal,SPIC,"1.34 fold enrichment (6-mer frequency, TF over GST control)"
same,binding signal,ELF4,"1.34 fold enrichment (6-mer frequency, TF over GST control)"
same,binding signal,ELK4,"1.49 fold enrichment (6-mer frequency, TF over GST control)"
same,binding signal,ETV2,"1.37 fold enrichment (6-mer frequency, TF over GST control)"
same,binding signal,ELF3,"1.28 fold enrichment (6-mer frequency, TF over GST control)"
same,binding signal,CRX,"1.58 fold enrichment (6-mer frequency, TF over GST control)"
same,binding signal,ETV1,"1.42 fold enrichment (6-mer frequency, TF over GST control)"
